Compound activity (PubChem)
NPR2 activator – GC-B (human) receptor activation | hit rate 0.11% among 370,000 | P20594 | HEK293-GC-B cells, CNP EC30, cGMP TR-FRET; 0% at EC30 CNP, 100% saturating CNP | activation, % at 10 µM;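 active = activation at 10 µM reaching about 35% in either raw or pattern-adjusted values, limit read from the data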
NPR1 activator – GC-A (human) enzyme activation. HEK293 GC-A cells, cGMP TR-FRET, EC30 ANP; 0% at EC30 ANP, 100% saturating ANP. hit rate 0.14% among 370,000. activation, % at 10 µM; in the data active = activation above about 40%
PLCb3 inh – blocks human PLC-beta3 enzyme activity. Q01970. Purified PLC-beta3, fluorogenic substrate, fluorescence. inhibition, % at 12.2 µM. hit rate 0.18% among 370,000. AID 720704; in the data active = inhibition above about 11%
PLCg1 inh – blocks human PLC-gamma1 enzyme activity | P19174 | purified PLC-gamma1, fluorogenic substrate, fluorescence | inhibition, % at 12.2 µM | hit rate 0.84% among 370,000
PLCg1 ctr – counter-screen for PLC-beta3 inhibitors: inhibitors of human PLC-gamma1; hit rate 3.1% among 3,300; shares compounds with PLCg1 inh; purified PLC-gamma1, fluorogenic substrate, fluorescence; inhibition, % at 12.3 µM; AID 743258
PLCbeta3 conf – human PLC-beta3 inhibition, confirmation. shares compounds with PLCg1 inh. purified PLC-beta3, fluorogenic substrate fluorescence. inhibition, % at 12.3 µM. hit rate 1% among 3,300; in the data active = inhibition above about 11%
A number is an active result; n = inactive; x = no result given. Only some compounds are listed: those with a hit (about 1.2% of all), similar ones and a draw of the others. Rule as the data show it, unless noted: active = inhibition above about 9.5%; inactive = the rest.

SMILES	NPR2 activator	NPR1 activator	PLCb3 inh	PLCg1 inh	PLCg1 ctr	PLCbeta3 conf
CCC1CCC2(CC1)NC(=O)N(CC(=O)Nc1cccc(S(=O)(=O)N(C)c3ccccc3)c1)C2=O (stereo not drawn)	n	n	n	n	x	x
CN(C)c1ncc(S(=O)(=O)c2ccccc2)c(=O)[nH]1	n	n	n	n	x	x
CCOC(=O)CSc1nc(-c2ccc3c(c2)OCO3)ccc1C#N	n	n	n	n	x	x
O=C(CSc1nc2[nH]ncc2c(=O)[nH]1)NCc1ccccc1	n	n	n	n	x	x
CC(C)Oc1ccc(CN2CCC2(C)C(=O)Nc2ccc3c(c2)OCO3)cc1 (stereo not drawn)	n	n	n	12.4	n	n
Cc1cccc(N(C)C(=O)C2CCCN2S(=O)(=O)c2cccc3nsnc23)c1 (stereo not drawn)	n	n	n	10	n	n
CCCC(=O)Nc1sc2c(c1C#N)CC(C)(C)NC2(C)C	n	n	n	n	x	x
COc1ccnc2c1c(=O)n(Cc1ccc(Cl)cc1Cl)c(=O)n2C	n	n	n	9.8	n	n
CC(C)Oc1ccc(C(=O)Nc2ccc(NC(=O)c3ccco3)c(Cl)c2)cc1	n	n	15	n	n	n
CC(C)N(CCn1cnc2c([nH]c3ccccc32)c1=O)C(C)C	n	n	n	n	x	x
O=C(CSc1nc2[nH]ncc2c(=O)[nH]1)NCc1ccc(F)cc1	n	n	n	12	n	n
O=C(N/N=C/c1ccccc1Cl)c1nc2ccc([N+](=O)[O-])cc2c(=O)[nH]1	n	n	n	n	x	x
COc1ccc(C(=O)Nc2ccc(S(=O)(=O)Nc3ncccn3)cc2)cc1OC	n	n	14	n	n	n
O=c1[nH]c(/C=C\c2ccc(O)c(Cl)c2)nc(O)c1[N+](=O)[O-]	n	n	n	n	x	x
O=C(O)CCN(Cc1ccccc1)S(=O)(=O)c1ccc(Cl)cc1F	n	n	n	9.6	n	n
COc1ccc(C(CC(=O)N2CCCCC2)c2c(O)cc(OC)cc2OC)cc1 (stereo not drawn)	n	n	n	n	x	x
O=C(COC(=O)CC12CC3CC(CC(Br)(C3)C1)C2)NC(=O)NCc1ccco1	n	n	n	11	n	n
Cn1c(CCN2CCN(c3ccccn3)CC2)nc2cc(NC(=O)COc3ccc([N+](=O)[O-])cc3)ccc21	n	n	n	n	x	x
O=C(COc1ccccc1)N1CCN(c2ccc([N+](=O)[O-])c(N3CCCCC3)c2)CC1	n	n	n	12	n	n
CC(NCc1ccc(S(N)(=O)=O)cc1)C(=O)NCc1ccccc1 (stereo not drawn)	n	n	n	n	x	x
Cc1cc(C)cc(-n2cnc3cc(C(=O)O)ccc32)c1	n	n	n	n	x	x
Cn1c(SCC(=O)c2c(N)n(C)c(=O)n(C)c2=O)nnc1-c1ccccc1	n	n	n	15	n	n
Cc1ccc(NS(=O)(=O)c2ccc(OCC(=O)NCc3ccncc3)cc2)cc1	n	n	11	n	n	n
O=c1sc(N2CCN(c3ccccc3F)CC2)nc2ccsc12	n	n	n	n	x	x
O=C(NCc1cccs1)C1CCC(CNS(=O)(=O)c2ccccc2)CC1 (stereo not drawn)	n	n	n	12	n	n
SMILES	NPR2 activator	NPR1 activator	PLCb3 inh	PLCg1 inh	PLCg1 ctr	PLCbeta3 conf
Cc1ccc(S(=O)(=O)Nc2ccc3c(c2)CCC3)cc1	n	n	n	n	x	x
O=C(c1ccc([N+](=O)[O-])cc1)N1CCOC12CCN(c1ncc(C(F)(F)F)cc1Cl)CC2	n	n	n	11	n	n
N#CCC[C@@H]1CC[C@]2(CCCN(Cc3ccc(Br)cc3)C2)O1	n	n	n	9.5	n	n
Cn1cnnc1SCNC(=O)C(F)(F)F	n	n	12	n	n	n
CC(OC(=O)c1ccc2c(c1)OCO2)C(=O)NC1CCCCC1 (stereo not drawn)	n	n	n	11	n	n
COc1cccc(NC(=S)N2CCCC2c2ccc(OC)c(OC)c2)c1 (stereo not drawn)	n	n	n	11.3	n	n
O=C(Nc1ccccc1F)C1CCN(C(=O)NCc2ccccc2)CC1	n	n	n	n	x	x
CN(CCOc1ccccc1)C(=O)c1ccc2c(=O)n3c(nc2c1)CCC3	n	n	n	n	x	x
CC(C)c1ccccc1NS(=O)(=O)N(C)C	n	n	n	n	x	x
CN(C)c1cccc(NC(=O)C2(C)CC2(Cl)Cl)c1 (stereo not drawn)	n	n	16	n	n	n
